Among the data in PubChem BioAssay AID2284333 (EPA ToxCast) are outcome values, retold here.

Molecules are shown by their SMILES. Results filed as inconclusive are left out. Calls of active or inactive are those of the source. The calls were made as follows: active = hit-call score of the fitted dose curve at least 0.9, where 1 is the maximum; inconclusive = response in the unintended direction; inactive = score below 0.9.

The target in this test is rainbow trout Glucocorticoid Receptor (GR), nr3c1 (gene 100136786) (UniProt P49843). The test can be described thus: ATG_rtGR_EcoTox2: Attagene TRANS-FACTORIAL EcoTox-2 HepG2 Assay for rainbow trout Glucocorticoid Receptor (GR). On the procedure: ATG_EcoTox2 is a cell-based, multiplexed assay created by modifying the existing Attagene TRANS-FACTORIAL system to include a panel of nuclear receptors from some or all the following species: human (Homo sapiens), african clawed frog (Xenopus laevis), rainbow trout (Oncorhynchus mykiss), japanese medaka (Oryzias latipes), and zebrafish (Danio rerio). The ECOTOX2-FACTORIAL format uses HepG2, a human liver cell line, with measurements taken at 24 hours after chemical dosing in a 24-well plate. ATG_rtGR_EcoTox2 is one of 29 assay components calculated in the ATG_EcoTox2 assay. It is designed to make measurements of mRNA induction, a form of inducible reporter, as detected with fluorescence intensity signals by Reverse transcription polymerase chain reaction (RT-PCR) and Capillary electrophoresis technology.The assay endpoint ATG_rtGR_EcoTox2 was analyzed in the positive analysis fitting direction relative to DMSO as the negative control and baseline of activity. Using a type of inducible reporter, measures of mRNA for gain-of-signal activity can be used to understand the reporter gene at the transcription factor-level as they relate to the gene for glucocorticoid receptor. Furthermore, this assay endpoint can be referred to as a primary readout, because this assay has produced multiple assay endpoints where this one serves a reporter gene function. To generalize the intended target to other relatable targets, this assay endpoint is annotated to the nuclear receptor intended target family, where the subfamily is steroidal.
Chain of rainbow trout Glucocorticoid Receptor (GR), nr3c1 (gene 100136786) (P49843 whole entry, looked up): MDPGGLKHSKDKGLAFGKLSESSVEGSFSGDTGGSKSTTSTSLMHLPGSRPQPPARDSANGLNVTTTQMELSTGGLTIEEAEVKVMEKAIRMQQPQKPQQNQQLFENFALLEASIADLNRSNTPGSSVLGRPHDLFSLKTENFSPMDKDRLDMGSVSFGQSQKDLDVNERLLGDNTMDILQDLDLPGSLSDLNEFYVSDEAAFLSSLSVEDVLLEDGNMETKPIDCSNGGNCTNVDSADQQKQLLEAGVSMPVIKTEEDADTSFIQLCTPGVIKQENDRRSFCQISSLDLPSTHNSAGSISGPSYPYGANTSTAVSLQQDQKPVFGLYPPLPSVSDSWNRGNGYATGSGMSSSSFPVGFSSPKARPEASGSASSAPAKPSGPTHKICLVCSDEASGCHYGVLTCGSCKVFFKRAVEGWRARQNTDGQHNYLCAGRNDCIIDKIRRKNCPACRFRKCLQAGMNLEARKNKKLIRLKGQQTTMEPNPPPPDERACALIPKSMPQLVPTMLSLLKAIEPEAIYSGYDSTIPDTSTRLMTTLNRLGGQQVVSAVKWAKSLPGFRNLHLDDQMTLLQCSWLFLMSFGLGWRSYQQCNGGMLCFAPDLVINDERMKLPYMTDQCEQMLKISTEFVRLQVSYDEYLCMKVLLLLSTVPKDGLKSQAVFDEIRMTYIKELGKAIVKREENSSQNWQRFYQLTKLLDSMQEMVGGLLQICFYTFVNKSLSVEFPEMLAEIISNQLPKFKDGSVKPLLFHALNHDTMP
Human liver HepG2 cells are transiently transfected with multiple reporter transcription units (MRTUs) in 6-well plates using FuGene 6 reagent (Roche; 3 ml FuGene/1 mg DNA). The MRTU constructs are regulated by a cis-regulating element (promoter). Each RTU expresses a GAL4-UAS that regulates the transcription of a nearby target reporter gene sequence. A major difference between the CIS and TRANS system is that in CIS activities of endogenous TFs are measured, whereas the TRANS assay evaluates changes in activities of exogenous, chimeric NR-Gal4 proteins. […] At the end of 24 hour incubation, total RNA was isolated using TriZol reagent (Invitrogen). The isolated RNA is then reverse-transcribed using oligo(dT) primer and Mo-MLV reverse transcriptase (Invitrogen) with DNAse I (Ambion) treatment for 30 min. The one-tenth of the produced cDNA was amplified by PCR using Taq DNA polymerase (Invitrogen) and two reporter sequence-specific primers. […] The fragments were purified using Qiaquick PCR columns (Qiagen), analyzed on an ABI 3130xL genetic analyzer (Applied Biosystems) with peak positions identified by using a set of X-rhodamine (ROX)-labeled MapMarker1000 molecular weight standards (BioVentures). […]
On to `[Cl][Sn]([c]1ccccc1)([c]1ccccc1)[c]1ccccc1`, for which the outcome was inactive. In the case of `O=S(=O)(O)C(F)(F)C(F)(F)C(F)(F)C(F)(F)C(F)(F)C(F)(F)F` it was “inactive”. Turning to `CCCCOCN(C(=O)CCl)c1c(CC)cccc1CC`, the outcome was inactive. In the case of `O=C(O)C(F)(F)C(F)(F)C(F)(F)C(F)(F)C(F)(F)C(F)(F)C(F)(F)F` it was “inactive”.
